Screening results deposited in PubChem BioAssay by several laboratories.
TROY signal inh = inhibitors of TROY-dependent NF-kB signaling; Q293 LMP1-TROYcd NF-kB luciferase reporter, 4 h; inhibition, % at 10 µM; 360,000 compounds, 0.98% hits; AID 1347056;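 active = compounds whose plate-normalised and pattern-corrected inhibition of the luciferase reporter signal at the single screening dose is 50% or more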
EWS-Fli block = blocks EWS/Fli oncoprotein-driven transcription; inhibition, % at 12.6 µM; 350,000 compounds, 0.67% hits; A673 NR0B1-luciferase reporter, viability-normalised;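 active = mean inhibition of at least 50% after viability correction, with every replicate also passing that limit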;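 also: firefly luciferase signal divided by Alamar Blue viability fluorescence both relative to DMSO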
LGR2 antag = Drosophila LGR2 receptor signaling inhibition; HEK293 LGR2, CRE-luciferase, bursicon-stimulated, 4 h; inhibition, % at 9.99 µM; 380,000 compounds, 0.35% hits; AID 720647;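 active = drop in luminescence signal, shown as inhibition above about 50% in the replicate tests, limit read from the data, passing the limit was not always enough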;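 also: agonist challenge used bursicon conditioned medium at about half maximal strength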
KKLEB tox = CF airway cell cytotoxicity counter-screen | activity change (cytotoxicity), % at 5 µM | 360,000 compounds, 0.36% hits | KKLEB CF airway cells viability, ATPlite luminescence, overnight; active compounds read low; cells stimulated with P. aeruginosa culture filtrate;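 active = corrected activity change at or below -50% at 5 µM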
TWEAK Fn14 block = inhibitors of TWEAK-Fn14 interaction signaling. TWEAK-stimulated Fn14 reporter cells, luciferase luminescence, 8 h. inhibition, % at 10 µM. 360,000 compounds, 2% hits; in the data active = inhibition above about 50%
CF NFkB inh = cystic fibrosis NF-kB activation inhibition | KKLEB NF-kB-GFP reporter, PAF-induced, GFP fluorescence overnight | inhibition, % at 5 µM | 360,000 compounds, 0.86% hits;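 active = at least 50% inhibition at 5 µM, scaled per plate between neutral and stimulator controls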;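 also: PAF is a Pseudomonas aeruginosa culture filtrate used as stimulus; plate controls were PAF-stimulated DMSO wells for no effect and unstimulated DMSO wells for full effect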
* = called active by the depositor; ? = inconclusive; . = no result shown. This is a sample that favours compounds with a hit; in the whole collection about 2.6% have one here.

SMILES	TROY signal inh	EWS-Fli block	LGR2 antag	KKLEB tox	TWEAK Fn14 block	CF NFkB inh
Cc1c(C(=O)NCCC2=CCCCC2)oc2ccc(S(=O)(=O)N3CCOCC3)cc12	38	.	.	-17	52*	13
Cc1ccc2nc(SCC3CCCCO3)[nH]c2c1 (stereo not given)	33	28	10	1	71*	14
C[n+]1c(/C=C/c2ccc(O)cc2)ccc2ccccc21	-2	-68	-39	15	-1	-49
Cc1ccccc1S(=O)(=O)NCC[C@H]1CC[C@H](NC(=O)Nc2cccc(F)c2)[C@@H](CO)O1	.	5	-8	.	.	.
Cc1cc(Cl)c(S(=O)(=O)N2CCN(c3ccccn3)CC2)cc1OCC(=O)NC1CCCCC1	53*	-1	19	3	63*	3
COc1ccc(NC(=O)N(C)C[C@@H]2OCCCC[C@@H](C)Oc3ccc(NC(=O)Nc4c(C)noc4C)cc3C(=O)N([C@H](C)CO)C[C@@H]2C)cc1	.	-3	-5	.	.	.
Cn1nc(-c2ccc(Cl)cc2)c2cc(C(=O)N3CCN(c4ccccc4)CC3)sc21	10	5	-6	-16	-8	-1
CC(C)N1CCc2c(sc(NC(=O)c3ccc([N+](=O)[O-])o3)c2C(N)=O)C1	7	36	11	9	-5	79*
CCN(CC(=O)Nc1ccc2c(c1)OCCO2)C(=O)COc1cc(C)ccc1Cl	-3	-8	5	-20	87*	8
Cc1c(NC(=O)c2ccc([N+](=O)[O-])o2)cccc1-c1nc2ncccc2o1	13	17	-1	-31	23	96*
N#C/C(=C/c1ccc(N2CCCCCC2)o1)c1ccc(Cl)cc1	-9	.	.	-40	1	71*
C[C@@H]1CCCCO[C@H](CN(C)C)[C@H](C)CN([C@@H](C)CO)C(=O)c2cc(NS(=O)(=O)c3ccc(Cl)cc3)ccc2O1	.	10	-15	.	.	.
Cc1csc(NC(=O)c2cc3c(s2)CCCC3)n1	35	.	.	-29	71*	-5
COCC#Cc1cnc2c(c1)C(=O)N([C@@H](C)CO)C[C@@H](C)[C@H](CN(C)C(=O)c1cccc(F)c1)O2	.	-1	-13	.	.	.
O=C1OC(c2ccccc2)(c2cc(Br)c(O)c(Br)c2)c2ccccc21 (stereo not given)	53*	7	-22	7	33	4
O=C(C[C@H]1CC[C@H]2[C@@H](COC[C@@H](O)CN2S(=O)(=O)c2cccc(Cl)c2)O1)NCc1ccncn1	.	-6	11	.	.	.
CCc1ccc(-n2c(SCC(=O)c3ccc4c(c3)NC(=O)CO4)nc3ccccc3c2=O)cc1	10	16	-3	-4	-113	-8
CC(C)(C)c1ccc(NC(=O)c2ccccc2)c([N+](=O)[O-])c1	58*	-14	.	-2	30	4
CCCCCCCCCCOC(=O)Cn1c(COc2ccccc2C)[n+](C)c2ccccc21	52*	.	17	-42	92*	60*
C[C@H](CO)N1C[C@H](C)[C@@H](CN(C)CC2CC2)Oc2ccc(NC(=O)CCC(F)(F)F)cc2CC1=O	.	-8	-4	.	.	.
Cc1ccc(Cc2c(-c3ccccc3)nc3c4ccccc4ccn23)cc1	67*	-67	-5	.	59*	.
Cn1c(=O)[nH]c(=O)c2c1nc([N+](=O)[O-])n2Cc1ccccc1	16	31	?	-85*	73*	109*
C[C@@H]1CN([C@H](C)CO)C(=O)c2cccc(NS(=O)(=O)c3ccccc3)c2O[C@H]1CN(C)Cc1ccc(-c2ccccc2)cc1	.	-6	7	.	.	.
CCCN(C(=O)CCc1cn(CCC)c2ccccc12)c1ccc(Oc2cccnc2)cc1	.	-34	-10	.	.	.
C[C@@H]1CCCCO[C@@H](CN(C)C(=O)Nc2ccccc2)[C@@H](C)CN([C@@H](C)CO)C(=O)c2cc(NC(=O)Nc3ccccc3)ccc2O1	.	.	12	.	.	.
CS(=O)(=O)Nc1ccc2c(c1)[C@H]1C[C@@H](CC(=O)NCc3ccc(-c4ccccc4)cc3)O[C@@H](CO)[C@H]1O2	.	4	0	.	.	.
NC(=S)n1[nH]c(-c2ccc([N+](=O)[O-])cc2)c(N=Nc2cccc([N+](=O)[O-])c2)c1=O	64*	25	-1	-36	71*	12
C/C(=N\NC(=O)COc1ccc(C(C)(C)C)cc1)c1cc2ccccc2o1	-36	-7	-23	-58*	0	-3
COc1cccc(-c2noc(-c3ccc4c(c3)OCO4)n2)c1	9	43	36	-30	53*	-1
Cc1c(C(=O)NCc2cccnc2)sc2nc(-c3ccccc3)cn12	-41	-51	-58	-4	-24	15
